Results from PubChem BioAssay AID504332 (National Center for Advancing Translational Sciences (NCATS), 2011).
The whole screen tested about 350,000 compounds, of which about 31,000 (8.9%) were called active. Roughly 15% stayed inconclusive and do not appear here. Calls follow the shape of the dose curve; as a rule, active = well fitted inhibition curve with a large enough effect; inconclusive = small, poorly fitted or top-dose-only effect; inactive = no such curve, though single readings can be large or run the other way. The full list was thinned out, with actives kept by preference.

The compounds below were run against Histone-lysine N-methyltransferase EHMT2 (Homo sapiens) (UniProt Q96KQ7) (assay: qHTS Assay for Inhibitors of Histone Lysine Methyltransferase G9a). Details: G9a H3K9 monomethylation, AlphaScreen, 2 h; series mostly up to 59 µM.
Chain of Histone-lysine N-methyltransferase EHMT2 (Homo sapiens) (Q96KQ7 913-1193 limits assumed): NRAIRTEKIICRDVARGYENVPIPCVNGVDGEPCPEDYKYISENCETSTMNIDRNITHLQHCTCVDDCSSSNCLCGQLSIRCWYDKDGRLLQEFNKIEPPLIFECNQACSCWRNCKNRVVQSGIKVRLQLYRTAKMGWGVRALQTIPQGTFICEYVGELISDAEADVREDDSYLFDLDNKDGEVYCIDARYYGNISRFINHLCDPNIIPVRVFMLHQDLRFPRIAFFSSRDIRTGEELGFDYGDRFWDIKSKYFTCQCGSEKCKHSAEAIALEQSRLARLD
Summary of the method: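 Compounds were preincubated with 20 nM G9a for 15 min, after which biotinylated H3K9 peptide (500 nM) and SAM (20 uM) started a 2 h room-temperature reaction. Monomethylated product was quantified by antibody-based AlphaScreen chemiluminescence.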
% is scaled to controls: 0 for no effect and ±100 for the full control effect; potency is read from the fitted curve at half-maximal effect.
Also: nearly all actives have a fitted effect of over 75% in size.

activity, negative = inhibition, inactive:
O=C(NCC1CCCO1)c1cc2c([nH]c3ccccc32)c(-c2ccc(F)cc2)n1 (configuration not stated) 6.78% [at 12.7 µM]
COc1cc(C#Cc2ccc3cc(CCCO)oc(=O)c3c2)cc(OC)c1 -2.15% [at 0.501 µM]
CCOC(=O)C(=O)Nc1nc(-c2ccccc2)c(CC)s1 8.29% [at 102 µM]
C=CCN(C(=O)Nc1ccc2c(c1)nc(C)n2C)c1ccccc1 10.6% [at 12.7 µM]
CCOc1ccc(CCNC(=O)COC(=O)c2c(OC)cccc2OC)cc1OCC -6.24% [at 2.33 µM]
COC(=O)[C@]1(C)CCC[C@@]2(C)C3CC[C@]4(OC(C)=O)C[C@@]3(CCC21)CC4=NO (some centres not stated) 3.11% [at 0.501 µM]
COc1ccc2nc(Nc3nc(-c4ccncc4)cs3)sc2c1 4.27% [at 102 µM]
Cc1nc2ccccc2c(=O)n1Cc1ccc([N+](=O)[O-])cc1 -6.02% [at 102 µM]
CCCCN(C(=O)c1nn(C)c(=O)c2ccccc12)c1c(N)n(CCC)c(=O)[nH]c1=O -30.6% [at 12.7 µM]
COc1ccccc1CC(=O)NCCc1c[nH]c2ccccc12 -1.18% [at 102 µM]

Potency, active:
COc1ccc(/C=C/C(=O)c2cc(Br)ccc(=O)c2O)cc1 10 µM
COc1ccc(C(=O)NC(=S)Nc2ccc(N3CCCC3)cc2)cc1OC 3.98 µM
COc1ccc(-n2c(-c3ccc(OC)c(OC)c3)n[nH]c2=S)cc1 5.62 µM
Brc1ccc(-c2csc(N/N=C/c3ccc4c(c3)OCO4)n2)cc1 3.55 µM
Cc1cc(NC(=O)CSc2nc(C(C)C)nc3sc4c(c23)CCC(C)C4)no1 (configuration not stated) 1 µM
O=C1CCN(C(=O)Nc2ccccc2)N1 7.94 µM
CCN1C(=O)/C(=C2/Sc3ccccc3N2CCCS(=O)(=O)O)SC1=S 39.8 µM
CC(C)c1cc(C(=O)O)n[nH]1 44.7 µM
CN(C)/C=C1\C=C(c2ccccc2)OC1=O 39.8 µM
CC1CN(c2cc(=O)n(-c3cccc(Br)c3)c(=O)[nH]2)CC(C)O1 (configuration not stated) 44.7 µM
O=C(Nc1ccc(N2CCOCC2)cc1)c1ccc(-c2ccccc2[N+](=O)[O-])o1 17.8 µM
CS(=O)(=O)c1ccc2c(c1)SC1=NC(=O)/C(=C/c3ccco3)C(=N)N12 50.1 µM

Potency, inactive:
CN(C(=O)COC(=O)c1nc(Cl)ccc1Cl)C1CCS(=O)(=O)C1 (configuration not stated)
Cc1ccc(-n2c(SCC(=O)N3CCC(C(=O)O)CC3)nc3ccccc3c2=O)cc1C
O=C(Cc1ccc(Cl)cc1)NC(=S)Nc1ccccc1O
COc1ccc(Nc2ncnc3ccc(Br)cc23)c(OC)c1
CN(Cc1ccccc1)C(=O)c1cn(C)c2ccc(S(=O)(=O)N3CCCCC3)cc2c1=O
C=CCNC(=S)NNC(=O)c1cc(Cl)ccc1OC
COc1cc2[nH]c(=O)n(Cc3ccc(C(=O)NCc4ccc(C)cc4)cc3)c(=O)c2cc1OC
COc1ccc(C(=O)N2CCC(c3nc4ccccc4o3)CC2)cc1
O=C(NCCCn1ccnc1)C(=O)c1cn(CC(=O)N2CCCCCC2)c2ccccc12
CC(C)Cn1c(N)c(C(=O)COC(=O)C2CCCN2C(=O)c2cccs2)c(=O)n(C)c1=O (configuration not stated)
O=C(Nc1nc2cc3c(cc2s1)OCCO3)c1cccc(S(=O)(=O)N2CCOCC2)c1
CC(=O)c1ccc(N2CCN(C3C(=O)c4ccccc4N3C(C)=O)CC2)cc1 (configuration not stated)
CS(=O)(=O)c1ccc(-c2nnc(NC(=O)c3ccc4c(c3)OCCO4)o2)cc1
CCc1ccc2oc(-c3ccc(NC(=O)c4cc5ccccc5o4)cc3)nc2c1
CCOC(=O)N1CCN(C(=O)C2CCN(S(=O)(=O)c3cc(Cl)ccc3OCC)CC2)CC1
COc1ccc(S(=O)(=O)N(C)CC(=O)NCCCN2CCOCC2)cc1Cl
S=C(Nc1ccc(Br)cc1Cl)NC1CCN(Cc2ccccc2)CC1
CCc1ccc(CNC(=O)C2CCN(c3nnc(C)c4c(C)n(-c5ccc(C)cc5)nc34)CC2)cc1
CC(=O)c1ccc(S(=O)(=O)NC2CC(=O)N(c3ccc4c(c3)OCCO4)C2)cc1 (configuration not stated)
O=C(O)c1ccc(/C=N/Nc2nc(N3CCCCC3)nc(N3CCCCC3)n2)cc1
COCCCNC(=O)Cc1ccc(-n2c(C)nc3cccnc32)cc1
Cc1noc(/C=C/c2ccco2)c1S(=O)(=O)N1CCC(C(=O)Nc2ccc(Cl)cn2)CC1
O=C(CCCC(=O)N1CCN(c2cccc(Cl)c2)CC1)c1ccccc1
Cc1nn(-c2ccc([N+](=O)[O-])cc2)c(N)c1-c1ccccc1
O=C(Nc1ccc(F)c([N+](=O)[O-])c1)C1CC(=O)N(Cc2ccccc2)C1 (configuration not stated)
O=C(COC(=O)Cn1cnc2ccccc2c1=O)NCc1ccccc1Cl
Cc1cc(C)c(SCCc2ccncc2)c(C)c1
COc1ccc(Cc2nnc(NS(=O)(=O)Cc3ccccc3)s2)cc1
COc1ccc(CCn2c(=N)c(C(=O)NCC3CCCO3)cc3c(=O)n4cccc(C)c4nc32)cc1OC (configuration not stated)
CCCOc1ccc(-c2cccc(NS(=O)(=O)c3ccccc3)c2)nn1
CCOc1cccc(CNC(=O)c2ccc(N3CCCC3)c(NC(=O)Nc3ccccc3CC)c2)c1
Cc1ccc(CNC(=O)CSc2c3c(nc4cc(Cl)ccc24)CCCC3)cc1
COC(=O)c1cccc(NC(=O)CSc2nc(C)cc(=O)[nH]2)c1
Cc1ccc(Nc2nc(N3CCOCC3)nc(N3CCOCC3)n2)cc1Cl
CC(=O)Nc1ccc(NC(=O)CCCc2nc(-c3ccc(C(C)(C)C)cc3)no2)cc1
COc1ccc(-c2c(C)nn3c(N4CCC(C(=O)NCCC(C)C)CC4)cc(C)nc23)cc1OC
COc1ccc(CN(C)C(=O)CC(c2ccccc2)c2ccccc2)cc1
CC1CCN(c2ccc([N+](=O)[O-])cc2C(N)=O)CC1
CC1CN(c2cc(=O)n(Cc3ccc(F)cc3)c(=O)[nH]2)CC(C)O1 (configuration not stated)
CCOc1ccccc1/C=N/NC(=O)CNC(=O)COc1ccccc1
